Reference: the supplement of paper PMC3334620
Whole data set: some 33,000 sequences, median “E-score (-0.5 to 0.5)” near -0.013, cut for the highest 2% near 0.3. Shown is part of a subset that was picked to be rich in the highest values.

Each sequence was assayed against T1, Msn1 (UniProt P22148) (assay: PBM E-score (8-mer binding enrichment) (E-score (-0.5 to 0.5)); higher = stronger / more preferred TF binding). Details: protein concentration: 200 nM; construct: GST-full length.
T1 sequence: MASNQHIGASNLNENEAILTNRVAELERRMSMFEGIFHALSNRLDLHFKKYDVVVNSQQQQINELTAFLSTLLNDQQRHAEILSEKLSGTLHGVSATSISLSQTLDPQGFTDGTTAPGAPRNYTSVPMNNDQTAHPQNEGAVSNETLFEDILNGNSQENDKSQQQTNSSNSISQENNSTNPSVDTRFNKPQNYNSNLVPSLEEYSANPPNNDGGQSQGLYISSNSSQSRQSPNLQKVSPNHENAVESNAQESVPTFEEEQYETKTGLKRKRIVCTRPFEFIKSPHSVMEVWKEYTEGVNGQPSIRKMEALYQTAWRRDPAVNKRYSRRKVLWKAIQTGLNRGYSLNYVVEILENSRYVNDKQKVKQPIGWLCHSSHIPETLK
Method: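 Universal 'all 10-mer' protein binding microarrays (Agilent AMADID 015681) probed with GST-tagged S. cerevisiae TFs (full-length or DBD) made by in vitro transcription/translation (PURExpress), about 100-200 nM. Bound TF was detected with fluorescent anti-GST. Each ungapped 8-mer (which stands for itself and its reverse complement) is scored by the PBM enrichment score (E-score), a modified Wilcoxon-Mann-Whitney statistic from -0.5 to +0.5, computed with the Universal PBM Analysis Suite. Scale: above 0.35 generally sequence-specific binding.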

Point of comparison: TAGCAGGA, “PBM E-score” value 0.0461. Against it:
- CACCCTAA — lower, -0.141
- CCCTCTGA — lower, -0.174
- CTAGGACA — higher, 0.489
- ATAGGACA — higher, 0.457
- GTAGGACA — higher, 0.479
- ATAGGACC — lower, -0.11
- GTAGGAGA — lower, -0.204
- CTAGGACC — lower, -0.0875
- ATAGGACG — higher, 0.242
- CTAGGATA — lower, -0.13
- GTAGGATA — lower, -0.0803
- CGCTACAC — lower, -0.231
- GCCACACA — lower, -0.0564
- AACGTTAA — higher, 0.137
- AGTAAGCG — lower, -0.082
- GAGTAGGA — lower, -0.151
- AGGAGACG — lower, -0.298
- GCTTATAA — lower, -0.0204
- ACTTATAC — higher, 0.0919
- ATTTATAC — higher, 0.176
- CTTTATAA — higher, 0.177
- ACTTATAA — higher, 0.333
- ATTTATAA — higher, 0.322
- ACCATAAA — higher, 0.173
- ATATCTGA — higher, 0.112
- CACTTCCA — lower, -0.0388
- CATGTCGG — higher, 0.224
- GATGTCGC — higher, 0.0908
- AATGTCGC — higher, 0.398
- AATGTCGG — higher, 0.33
- AAGGTCGT — lower, -0.0332
- AATGTCGA — higher, 0.299
- CATGTCGC — higher, 0.237
- AGTGTCGG — higher, 0.202
- AATGTCGT — higher, 0.442
- CTCCTTTC — lower, -0.214
- GAAAGTGC — lower, -0.0805
- ATAGACCA — lower, -0.0849
- ACGATCCC — lower, -0.232
- CGGCTCTA — lower, -0.00727
- AGGGACCT — lower, -0.0323
- CGGGACCA — lower, -0.152
- CGGGACAG — higher, 0.197
- CGGGACTC — lower, 0.0112
- CGGGACAA — higher, 0.463
- CGGGACGA — higher, 0.115
- AGGGACCA — lower, -0.188
- AGGGACAA — higher, 0.487
- AGGGACGG — lower, -0.35
- CGGGACAC — higher, 0.376
- AGGGACGA — higher, 0.261
- AGGGACAT — higher, 0.488
- GGCTAAGA — higher, 0.0666
- ATCCTAGC — lower, -0.118
- CCAAGAAA — higher, 0.0697
- AAATAGCA — lower, -0.00406
- AACCTCGT — lower, -0.0168
- AGGGACAG — higher, 0.107
- AGGGACGC — lower, -0.0191
- AGGGACAC — higher, 0.45
- AATTTTGT — higher, 0.34
- AAATTTGG — higher, 0.104
- AATTTTGA — higher, 0.161
- AATTTTGC — lower, 0.0375
- AAATTTGT — higher, 0.363
- AAATTTGA — higher, 0.19
- ACATGCGT — higher, 0.0734
- CGTGTACA — higher, 0.277
- CATTCTAG — lower, -0.0107
- CTAGCGCA — lower, -0.153
- CGCAAAGC — lower, 0.0415
- ACAATACG — higher, 0.0932
- ACAATACA — lower, 0.0447
- ACAATACT — higher, 0.325
- ATAGACAA — higher, 0.41
- ATAGACTA — lower, 0.00413
- ATAGACAG — higher, 0.202
- ATAGACAC — higher, 0.245
- ATAGACGA — higher, 0.0929
- ATAGACAT — higher, 0.428
- ATCGTCTA — lower, 0.0246
- ATGAAGTC — lower, -0.0197
- ACAGCTCG — lower, -0.137
- TAGGAATA — higher, 0.0598
- AACCATGT — higher, 0.0974
- ATGCAGGC — lower, -0.112
- ACATTTAT — higher, 0.319
- ACATTTAG — higher, 0.279
- CCATTTAC — lower, 0.0112
- GCATTTAC — lower, 0.0372
- AGATTTAT — lower, 0.0411
- ACATTTAC — higher, 0.333
- CACAAGCC — lower, -0.139
- CATCAGTA — lower, 0.0122
- AGTGGTCG — lower, -0.0675
- AGTTAAAT — higher, 0.0476
- CGTGTTAA — lower, -0.00332
- ATTTCGGA — higher, 0.239
- CGGGGACG — lower, -0.152
- TGGGGACA — higher, 0.433
- TGGGGAAA — lower, -0.0201
- GGGGGACA — higher, 0.287
- CGGGGACA — higher, 0.396
- CGGGGACC — lower, -0.1
- AGGGGACA — higher, 0.386
- AGGGGACT — lower, -0.151
- AGGGGACG — lower, -0.0829
- CTTGAGAC — higher, 0.0475
- GACGTTAC — higher, 0.0854
- AGGACGTC — higher, 0.177
- GAGAAACA — higher, 0.0761
- CGAGTGGC — lower, -0.181
- ATGTCGCG — higher, 0.387
- ATGTCGCC — higher, 0.115
- ACGTCGCG — higher, 0.138
- GTGTCGCA — lower, 0.0382
- ATGTCGCA — higher, 0.38
- AGGTCGCG — higher, 0.0713
- GGGGCCAC — lower, -0.325
- GTCGCGAC — higher, 0.349
- CTCGCGAC — lower, 0.0116
- GTCGCGAA — higher, 0.141
- AAGCTGGT — lower, -0.026
- TAGGCCTA — lower, -0.0564
- CCGTTGTA — higher, 0.187
- ACGTTGTC — higher, 0.119
- CAGTTGTA — higher, 0.069
- AAGTTGTC — higher, 0.298
- CAGTTGTC — higher, 0.32
- CCGTTGTC — higher, 0.304
- ACATTCTG — higher, 0.162
- GCACCCGC — lower, -0.163
- ACATTGGC — lower, -0.0178
- ATTCAGGC — higher, 0.0647
- CACATTGC — higher, 0.115
- TACATTGA — higher, 0.105
- GACATTGC — higher, 0.434
- GACATTGA — higher, 0.386
- CACATTGA — lower, 0.0276
- AACATTGC — lower, -0.162
- ATCCCGGG — lower, 0.0417
- CAGAGACA — higher, 0.204
- GCTCAAGA — lower, -0.102
- CACGGCTG — lower, -0.156
- CAGGTGGA — lower, -0.193
- CTGCCCTC — lower, -0.329
- ATAAAGTA — higher, 0.243
- ACAAAGTC — higher, 0.236
- AAAAAGTC — higher, 0.418
- GAAAAGTC — higher, 0.326
- ATAAAGTC — higher, 0.305
- ATAAAGTG — higher, 0.154
- GAAAAGGC — lower, -0.0462
- GAAAAGTA — higher, 0.167
- CAAAAGTC — higher, 0.282
- AAGCGAGA — lower, -0.127
- CGGCCACG — lower, -0.189
- GACCCGAC — lower, -0.0784
- AGGTAATC — lower, -0.139
- AACAAAAG — higher, 0.101
- ACAGCGTG — higher, 0.0507
- CTATGTAC — higher, 0.189
- GAATGTGC — lower, -0.148
- AAATGTAG — lower, -0.0386
- GAATGTAC — higher, 0.342
- CAATGTAC — higher, 0.195
- GAATGTAA — lower, -0.0699
- ATATGTAA — higher, 0.131
- ATATGTAC — higher, 0.371
- AAATGTAC — higher, 0.371
- ATATCACG — lower, -0.0452
